PubChem BioAssay (Tox21)
Activity calls are given as the source filed them. Calls come from the whole dose curve; as a rule, active = well fitted curve in the direction sought with a large enough effect in the repeat runs; inconclusive = weak or mixed curves; inactive = flat fitted curve, though single readings scatter.

Experiment: qHTS assay to test for compound auto fluorescence at 535 nm (green) in HepG2 cells (AID 720675)
Details: green autofluorescence 485/535 nm, 1 h; series mostly up to 46 µM
Excerpt: National Center for Advancing Translational Sciences [NCATS]
NIH Chemical Genomics Center [NCGC]
U.S. Environmental Protection Agency [EPA]
National Institutes of Environmental Health Sciences [NIEHS]
National Toxicology Program [NTP]
U.S. Food and Drug Administration [FDA]
Compound auto fluorescence often interferes with screening of the compound library against various biological targets and signaling pathways. Some of these compounds may have fluorophoric properties. Such properties may interfere with the assay outputs resulting in false positives and/or negatives. To decrease such complications and ensure the compound activities are relevant in terms of biological response, the Tox21 10K compound library was screened for auto fluorescence.
From the fluorophores used as reporter signals in our screening assays, the auto fluorescence equivalencies of compounds against three fluorophores have been evaluated: Triamterene, Fluorescein and Rose Bengal sodium for blue, green and red fluorescence, respectively. The fluorescence intensities were measured using Excitation/Emission wavelengths at 405/460nm, 485/535nm and 540/590nm for blue, green and red labels, respectively. This assay includes the green fluorescence data.
Tox21 Assay Protocol Summary:
2,000 HepG2 cells in 5 uL of culture medium (MEM containing 10% FBS) per well were dispensed into black wall/clear bottom 1536-well plates using a Multidrop Combi Dispenser (ThermoFisher Scientific, Waltham, MA). The assay plates were incubated overnight at 37 C to allow cell attachment to the well bottom, followed by the transfer of 23 nL compound or DMSO vehicle by a pintool work station (Kalypsys , San Diego, CA). After the assay plates were incubated for 1 hr at 37 C and 5% CO2, fluorescence intensities in the assay plates were measured by an Envision (PerkinElmer, Shelton, CT) plate reader using three labels for measuring blue, green and red fluorescence at […] 460, 535 and 590 nm respectively.

SMILES	outcome
COc1cc(C[C@H](C)N)c(OC)cc1Br	inactive
C[C@]12CC[C@H]3[C@@H](CCC4=CC(=O)CC[C@@]43C)[C@@H]1CC[C@@H]2OC(=O)CCc1ccccc1	inactive
CN1C2CCC1CC(OC(c1ccccc1)c1ccc(Cl)cc1)C2 (stereo unspecified)	inactive
CCC(=O)O[C@H]1[C@@H](N2CCCCC2)C[C@H]2[C@@H]3CC[C@H]4C[C@H](OC(C)=O)[C@@H](N5CCCCC5)C[C@]4(C)[C@H]3CC[C@@]21C	inactive
CCC(=O)O[C@](Cc1ccccc1)(c1ccccc1)[C@H](C)CN(C)C	inactive
Cc1ccc2c(c1)[C@]13CCCC[C@@H]1[C@H](C2)N(C)CC3	inactive
CC[C@@H](O)C(C[C@@H](C)N(C)C)(c1ccccc1)c1ccccc1	inactive
CN1CCN=C(c2ccccc2)c2cc(Cl)ccc21	inactive
Clc1ccc([C@@H]2C[C@H]3CC[C@@H]2N3)cn1	inactive
CC(=O)O[C@H]1C[C@H](O[C@H]2[C@@H](O)C[C@H](O[C@H]3[C@@H](O)C[C@H](OC4CC[C@@]5(C)C(CC[C@@H]6[C@@H]5CC[C@]5(C)[C@@H](C7=CC(=O)OC7)[C@@H](O)C[C@]65O)C4)O[C@@H]3C)O[C@@H]2C)O[C@H](C)[C@H]1O[C@@H]1O[C@H](CO)[C@@H](O)[C@H](O)[C@H]1O (stereo partly specified)	inactive
C#C[C@]1(OC(=O)CCCCCC)CC[C@H]2[C@@H]3CCC4=CC(=O)CC[C@@H]4[C@H]3CC[C@@]21C	inactive
